Assay outcomes deposited in PubChem by The Scripps Research Institute Molecular Screening Center.
Hits are enriched below; roughly 4.1% of the tested compounds scored in any of these assays.
rCAG binder = binders of r(CAG) RNA repeats, primary screen, biochemical, fluorescence; r(CAG) RNA repeat, TO-PRO-1 dye displacement fluorescence; inhibition, % at 3 µM; hit rate 1.3% among 370,000; AID 651821, 2012;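 active means inhibition above the plate cutoff, the mean of all test compounds on that plate plus 3 SD, cut at about 35% in these data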;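 further: 0% = DMSO alone and 100% = 100 µM mitoxantrone as full dye displacement; higher means more dye released from RNA so lower well fluorescence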
LEDGF integ inh = blockers of LEDGF/p75-dependent integrase strand transfer – biochemical, TR-FRET, high throughput, primary screen; TR-FRET IN-LEDGF/p75 DNA integration, Eu/Cy5; hit rate 0.64% among 370,000; inhibition, % at 3.7 µM; HIV-1 integrase (with human LEDGF/p75);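 active means inhibition above the screen-wide mean plus 3 SD, cut at about 13% in these data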;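 further: signal is the Cy5 over europium emission ratio at 671 and 618 nm; 0% = plate median of compound wells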
MBD2 DNA inh = inhibitors of MBD2 binding to methylated DNA, primary screen, biochemical, TR-FRET, DNA-binding domain, human. hit rate 0.31% among 370,000. inhibition, % at 4.4 µM. MBD2 binding to methylated oligonucleotide. AID 686964, 2013; in the data active means inhibition above about 13%
Target sequence (Q9UBB5 whole entry, looked up, the tested form may be a part): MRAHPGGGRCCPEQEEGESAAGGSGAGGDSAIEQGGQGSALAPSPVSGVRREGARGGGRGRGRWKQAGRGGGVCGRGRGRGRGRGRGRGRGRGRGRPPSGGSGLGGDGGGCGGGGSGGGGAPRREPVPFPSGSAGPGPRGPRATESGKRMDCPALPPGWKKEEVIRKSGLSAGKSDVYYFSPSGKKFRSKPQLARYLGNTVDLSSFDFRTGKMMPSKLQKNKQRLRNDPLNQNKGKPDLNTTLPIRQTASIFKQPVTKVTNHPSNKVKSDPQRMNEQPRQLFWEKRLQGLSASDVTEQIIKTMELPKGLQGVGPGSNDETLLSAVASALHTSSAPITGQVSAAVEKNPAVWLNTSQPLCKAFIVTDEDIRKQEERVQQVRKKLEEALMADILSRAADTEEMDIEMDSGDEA
PRMT1 FP inh = PRMT1 methyltransferase inhibitors, primary screen, biochemical, fluorescence polarization; recombinant PRMT1, activity-based probe fluorescence polarization; hit rate 1.3% among 370,000; inhibition, % at 2.79 µM; AID 652257, 2013;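 active means inhibition above about 21% made by adding two undisclosed values, limit read from the data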
UHRF1 binding = UHRF1 methylated DNA binding inhibitors, primary screen, counter-screen for MBD2 inhibitor project, biochemical, TR-FRET, human UHRF1, single concentration; E3 ubiquitin-protein ligase UHRF1 (Homo sapiens), Q96T88; UHRF1 binding to methylated oligo; inhibition, % at 4.4 µM; hit rate 0.75% among 370,000; in the data active means inhibition above about 21%;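 further: UHRF1 SRA domain binding a hemimethylated CpG hairpin DNA probe; 0% = median of test compound wells and 100% = reference inhibitor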
ABHD5-PLIN5 inh = ABHD5-PLIN5 interaction inhibitors, primary screen, cell lysate, split luciferase complementation, luminescence. inhibition, % at 4 µM. Split G. princeps luciferase complementation, 4 h. hit rate 0.78% among 360,000;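 active means inhibition above the mean inhibition across every tested compound plus 3 SD, cut at about 22% in these data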;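 further: 0% = DMSO only wells and the 100% control is not disclosed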
* = called active by the depositor; i = inactive; . = no result shown; ! = repeats disagree.

SMILES	rCAG binder	LEDGF integ inh	MBD2 DNA inh	PRMT1 FP inh	UHRF1 binding	ABHD5-PLIN5 inh
CCN(CC)c1ccc(-c2nnc(SCC(=O)N(CCOC)c3c(N)n(CC(C)C)c(=O)[nH]c3=O)o2)cc1	-6	-1	1	-4	80*	8
Cc1cc(NC(=O)CSc2nc3[nH]c(=O)cc(O)c3s2)ccc1Br	24	3	-2	8	-2	2
COc1ccc(N2CCCN(CC(=O)Nc3ccc(Cl)cc3)CC2)cc1	1	-1	-5	10	-1	.
COC(=O)Cc1ccc(NC(=O)c2ccc3c(c2)C(=O)N(Cc2ccco2)C3=O)cc1	5	-1	-6	3	1	2
Cc1nnc(SCC(=O)c2ccc(Cl)cc2)n(N)c1=O	4	-3	-4	37*	3	-30
O=c1[nH]c2ccccc2c2oc(CCl)nc12	-1	-4	0	21*	-1	-17
CC[C@H](CCCc1ccc(OC)cc1)CCC(=O)N(c1ccccc1)c1ccccc1	7	-2	3	-1	-3	.
O=C(/C=C/c1cccs1)NC(=S)NNC(=O)c1ccccc1O	38*	-4	2	-1	-5	13
CCCCN(C(=O)c1cc(-c2ccco2)nc2ccccc12)c1c(N)n(CCCC)c(=O)[nH]c1=O	22	11	-5	22*	11	-2
CNC(=O)CSc1nnc(-c2cc(C)cc(C)c2)o1	-1	0	-7	4	67*	7
COc1ccc(NS(=O)(=O)c2cc(N)ccc2N2CCCCC2)cc1	7	4	4	-1	-2	2
C[C@H]1[C@H](NC(=O)c2ccc(Cl)cc2)CC[C@@]23CCCN2C(=O)CCC[C@@H]13	.	1	-2	3	2	.
O=C(NC1CCCC1)C(=O)N(Cc1cccnc1)C(C(=O)NCC1CCCO1)c1ccco1 (configuration not stated)	1	0	7	0	26*	2
O=C(CCc1nnc2ccc(NCc3ccco3)nn12)Nc1ccccn1	8	6	13	21	14	12
c1ccc(Cc2cnc(N3CCN(Cc4cccc(-c5ccsc5)n4)CC3)nc2)cc1	3	3	-2	-1	-1	.
O=C(N[C@@H]1CC[C@H]2SC[C@H](C(=O)O)N2C1=O)OCC1c2ccccc2-c2ccccc21	26	-2	0	8	3	.
O=C(O)CCCN1C(=O)/C(=C\c2ccccc2OCc2ccccc2)SC1=S	52*	6	-2	-1	1	-1
COc1ccc(S[C@]2(C(=O)N3CCOCC3)CC(=O)N(c3ccc(Cl)cc3)[C@@H]2c2ccc(OC)cc2)cc1	11	-1	2	5	2	.
O=C(NC1CCN(Cc2ccccc2)CC1)c1cncc(Br)c1	-6	-5	9	3	21*	1
COc1cccc(C2C(C#N)=C(N)Oc3cc(C)n(Cc4ccco4)c(=O)c32)c1 (configuration not stated)	11	3	1	10	-3	22*
O=C1C=CC(=O)C(C2=C3C(=O)N(CCc4ccccc4)CC(=O)N3CCC2)=C1	11	6	-4	88*	-4	.
Cc1nc(Cl)c(C(=O)NCCC(C)C)c(C)c1[N+](=O)[O-]	1	1	-7	-1	-4	4
CCOc1ccc2c(c1)[nH]c(=S)n2C	-1	-1	-1	-3	39*	-1
CCCC1CCC2(CCCN2CCOC(=O)Nc2ccccc2C)CC1 (configuration not stated)	.	0	3	3	2	.
O=c1c2ccccc2n(Cc2ccccc2)n1[C@@H](Cc1ccccc1)Cn1cc(C2CCCC2)nn1	7	-4	0	1	0	.
SMILES	rCAG binder	LEDGF integ inh	MBD2 DNA inh	PRMT1 FP inh	UHRF1 binding	ABHD5-PLIN5 inh
O=C(O)c1ccccc1C(=O)c1cccs1	0	1	8	-1	24*	-11
CC1=NN(C(=O)COc2ccccc2)C(O)(c2cccnc2)C1 (configuration not stated)	2	3	0	-3	21*	2
CCOC(=O)Cn1cc(CN2C(C(=O)OC)CN(C3CC3)CCS2(=O)=O)nn1 (configuration not stated)	1	-5	9	-4	15	.
O=C(NC1CCCCC1)C(c1ccc(Cl)cc1)N(C(=O)c1cnccn1)c1ccc2c(c1)OCO2 (configuration not stated)	-2	-1	11	-1	22*	-1
C[C@H](O)[C@@H]1CN2CCc3ccc(-c4ccc5c(c4)OCO5)cc3[C@@H]2C[C@@H]1N(C)C(=O)c1cccc(Cl)c1	8	-1	-4	1	0	.
CC(C)CCNC(=O)C1(C)CCN1Cc1ccc2ccccc2c1 (configuration not stated)	-2	3	2	1	34*	5
COC(=O)CSc1nc(SC)nc2c1sc1nc(-c3ccco3)c3c(c12)CC(C)(C)OC3	-1	3	2	4	24*	6
CC(=O)NC(Cc1ccccc1C)C(=O)NC1CCN(c2c3c(nc4ncnn24)CCC3)CC1 (configuration not stated)	-5	2	-3	-8	39*	.
CC(=O)O[C@H]1C=C[C@@H](NC(=O)OC(C)(C)C)C1	-1	-2	1	-1	1	.
CC1=C(C)CC(C(=O)Nc2nc(-c3ccc(F)cc3)c(C)s2)C(C(=O)O)C1 (configuration not stated)	13	1	2	-3	8	-1
COc1ccccc1Nc1ccc(C(=O)NC2CCCCC2)cn1	-5	-2	-2	-3	27*	4
CCCC(=O)Nc1cc(S(=O)(=O)N2CCCCC2)ccc1N1CCOCC1	1	4	4	0	21*	-2
COc1ccc(/C=C2/CN(Cc3ccc(OC)cc3OC)C3=NC(c4ccc5ccccc5c4)CC(=O)N32)cc1 (configuration not stated)	.	2	3	4	1	.
C[C@H]1C(=O)N2[C@@H](C[C@]3(c4c[nH]c5ccccc45)c4ccccc4N(S(=O)(=O)c4ccccc4)[C@H]23)C(=O)N1C	.	-2	4	-1	2	.
O=S(=O)(c1ccc(Br)cc1Cl)N1CCN(CCO)CC1	-3	-1	2	-2	3	-3
COc1ccc(-c2cscc2N)cc1	14	3	2	8	-2	.
O=C(Nc1ccc(Cl)cc1)NC1CCCC1Cc1ccco1 (configuration not stated)	.	.	.	.	.	49*
Cc1nn2c(nc1=O)SCC(c1ccccc1)=N2	1	2	8	24*	2	-2
Cc1cc(NC(=O)CSCC(=O)Nc2cc(Cl)ccc2N2CCN(C)CC2)no1	0	-4	0	5	28*	6
